The text below walks through data of PubChem BioAssay AID662 (National Center for Advancing Translational Sciences (NCATS), 2007).

The structures appear in SMILES notation. Screen size: about 71,000 compounds; about 1,800 (2.5%) were called active. Where a call stands in place of a potency, no number is given. Not shown: some 26% with an inconclusive outcome. The sample as a whole holds a higher share of actives than the screen did. A number with no mark means an inactive call. The call rests on the fitted dose curve; in most records, active means well fitted activation curve with a large enough effect in the signal ratio, with a control signal flat (not every such curve was filed as active); inconclusive means small, poorly fitted or top-dose-only effect, or effect the other way, or a change in a side signal; inactive means flat fitted curve, though single readings scatter; the % refers to the signal ratio.
Potency means the concentration at half of the fitted maximal effect.

The test is described as follows: Cell signaling CRE-BLA (Fsk stim). The note with it: CHO CRE-bla reporter (cAMP response element driving beta-lactamase), forskolin EC10, beta-lactamase ratio; series mostly up to 38.2 µM. The source says:
NIH Molecular Libraries Screening Centers Network [MLSCN]
NIH Chemical Genomics Center [NCGC]
Assay Provider: Marshall W. Nirenberg, U.S. National heart lung & blood institute
Memories persist for different lengths of time, from seconds or minutes to a lifetime. There are two kinds of memory: short-term memory (STM) and long-term memory (LTM). STM lasts for minutes to hours, which maybe mediated by modifications of molecules involved in synaptic functions. LTM lasts for days or longer, and may be due to the formation of new synapses or restructuring of existing synapses. LTM, but not STM, requires gene transcription and synthesis of proteins. CREB (cyclic-AMP Responsive Element Binding Protein) is one of the candidates plays an important role for enhancement of some types of LTM. CREB, a family of transcription factors, regulates the transcription of genes containing cAMP Responsive Elements (CRE). CRE is a nucleotide sequence often found in the promoter regions of genes that are binding sites for CREB.
Using a beta-lactamase reporter-gene under control of cAMP responsive element, a cell-based assay [CellSensor(TM) CRE-bla CHO developed by Invitrogen Corp.] was used to measure forskolin-induced signaling. Library compounds were measured for their ability to modulate positively or negatively the action of EC10 NKH 477, a water soluble forskolin, on reporter gene activity. Compounds were screened in a titration series in 1536-well format. Positive and negative modulators were identified based on the AC50 values derived from the screening data.
NCGC Assay Protocol Summary
2000 cells/5uL in Opti-MEM medium containing 0.5% dialyzed FBS, 0.1 mM NEAA, 1 mM sodium pyruvate and 10 mM HEPES was dispensed into 1536-well plates and cells were cultured at 37 degrees Celsius overnight. […] And then the plates were incubated at 37 degrees Celsius for 3 hours. 1 uL of CCF4-dye mixture was added to each well. After incubated at room temperature for 2 hours the plates were measured on an EnVision plate reader at Excitation 405nm, Emission1=460nm and Emission 2=530nm. The %Activity was determined from the ratio of 460nm/530nm.
Keywords: NIH Roadmap, MLSCN, MLSMR, qHTS, NCGC, CRE, beta-lactamase reporter-gene assay.
As for `C=CCOC(=O)COCCC(C)C`, the Potency result was “inactive”.
Same read-out and setting: in the case of `O=C(Nc1cccc(F)c1)c1ccc(S(=O)(=O)N2CCCC2)cc1` it was “inactive”.
With `CC(C)(C)NC(=O)c1cc(NC(=O)c2ccco2)cc(NC(=O)c2ccco2)c1`, the Potency entry is “inactive”.
Regarding `CC(Cc1ccccc1)C(=O)N(C)Cc1ccccc1` (stereo not drawn), the Potency entry is “inactive”.
As to `CCCSc1nc2c(c(=O)n(C)c(=O)n2C)n1Cc1ccc(C)cc1`, the Potency entry is “inactive”.
For the molecule `COc1cc(OC)c(NC(=O)c2ccc(Br)o2)cc1Cl`, the activity change, negative = inhibition was 19.3% [at 7.6 µM].
For `O=C(CCSc1ccccc1)NCCSc1ccccn1`, the Potency entry is “inactive”.
Consider `CCn1cc(C(=O)N2CCN(Cc3ccc4c(c3)OCO4)CC2)c2cc(OC)c(OC)cc2c1=O`, for which the Potency was 7.94 µM (active).
Consider `COc1ccc(C(=O)NCc2cn3ccccc3n2)cc1`, for which the Potency result is “inactive”.
As to `CC(NC(=O)Nc1ccccc1)c1ccccc1` (stereo not drawn), the Potency entry is “inactive”.
Still for that read-out and setting: in the case of `CCCOc1ccc(C2c3c(oc4cc(C)c(C)cc4c3=O)C(=O)N2CCCN2CCOCC2)cc1` (stereo not drawn) it was “inactive”.
The same measure, in the same setting: in the case of `CCOC(=O)c1sc(NC(=O)CCN2CCOCC2)c(C(=O)OCC)c1C` it was “inactive”; in that of `COc1ccc(-n2c(C)nc3c(cnn3-c3ccccc3)c2=O)cc1`, “inactive”; in that of `COc1cc(-c2nn3c(-c4cccc(C)c4)nnc3s2)cc(OC)c1OC`, 1.58 µM (active).
With `CC(C)(C)[Si](OCC[C@@H]1C[C@@]1(C)[C@@H](NP(=O)(c1ccccc1)c1ccccc1)c1ccccc1)(c1ccccc1)c1ccccc1`, the Potency entry is “inactive”.
The same measure, in the same setting: for `Cn1c(=O)[nH]c(=O)c2c1nc(N1CCCCCC1)n2CC(=O)c1ccccc1` the value was “inactive”; for `O=C(CCN1C(=O)c2ccccc2C1=O)Nc1ccncc1`, “inactive”; for `COCc1cc(C)nc(Nc2cc(C)ccc2C)c1C#N`, “inactive”.
As to `CCOC(=O)c1c(NC(=O)c2cccs2)sc(C)c1C`, the Potency was 2.51 µM (active).
On the same count and under the same terms, in the case of `CCOC(=O)N1CCN(C(=O)C2CCN(c3ncnc4c3sc3cccc(F)c34)CC2)CC1` it was “inactive”.
Consider `O=c1c(CCc2ccccc2)nc2cnc(N3CCNCC3)nc2n1Cc1cccs1`, for which the Potency is 12.6 µM (active).
On the same count and under the same terms, in the case of `c1csc(-c2cn3c(n2)SCC3)c1` it was “inactive”; in that of `CCCC[C@@H]1C[C@H]1C(NC(=O)c1ccco1)c1ccc(C(=O)OC)cc1` (stereo partly drawn), “inactive”.
`COC(=O)[C@@]1(Cc2ccc(OC)cc2)[C@H]2c3cc(C(=O)N4CCCC4)n(Cc4ccc(C(F)(F)F)nc4)c3C[C@H]2CN1C(=O)c1ccccc1`: the Potency result is “inactive”.
Turning to `CCn1c(SCC(=O)Nc2cc(C)c(Cl)cc2OC)nnc1-c1ccco1`, the Potency is 12.6 µM (active).
`O=C(Cl)c1ccccc1[N+](=O)[O-]`: the Potency entry was “inactive”.
Same read-out and setting: in the case of `CCOc1cc2[nH]c(=S)n(CCCN3CCCC3=O)c(=O)c2cc1OCC` it was “inactive”.
With `N[C@@H](C(=O)O)c1ccc(P(=O)(O)O)cc1`, the Potency result is “inactive”.
Take `CC1C(c2ccccc2)=[N+]([O-])C2(CCCC2)N1O` (stereo not drawn): the Potency entry is “inactive”.
The same measure, in the same setting: in the case of `COc1ccc(C2C(C#N)=C(N)Oc3n[nH]c(C)c32)cc1CN1CCN(c2ccc(F)cc2)CC1` (stereo not drawn) it was “inactive”; in that of `COCCNc1nc(-n2nc(C)cc2C)nc2sc3c(c12)CCCC3`, 12.6 µM (active); in that of `C[C@@H]1O[C@@H](O[C@@H]2[C@@H](O)[C@H](OCCc3ccc(O)c(O)c3)O[C@H](CO[C@@H]3O[C@H](CO)[C@@H](O)[C@H](O)[C@H]3O)[C@H]2OC(=O)/C=C/c2ccc(O)c(O)c2)[C@H](O)[C@H](O)[C@H]1O`, “inactive”.
As to `C=CCc1cccc2cc(C(=O)OCC)c(=O)oc12`, the Potency result was “inactive”.
As to `O=C1CC(N2CCN(C(c3ccccc3)c3ccccc3)CC2)C(=O)N1` (stereo not drawn), the Potency entry is “inactive”.
Turning to `C=CCn1c(C(C)NC(=O)CC)nc2ccccc21` (stereo not drawn), the Potency entry was “inactive”.
`C#CCNc1nc(C(C)C)nc2c1nnn2Cc1ccccc1F`: the Potency is 10 µM (active).
Same read-out and setting: for `C=CCn1c(SCC(=O)Nc2nc3ccccc3s2)nnc1-c1ccccc1O` the value was “inactive”; for `c1ccc(Oc2ccccc2)cc1`, “inactive”.
Turning to `CC1OC2C(OC1C)N(S(C)(=O)=O)CCN2S(C)(=O)=O` (stereo not drawn), the Potency result is “inactive”.
The same measure, in the same setting: for `CCOC(=O)C1CCN(C(=O)c2oc3ccc(S(=O)(=O)N4CCCCCC4)cc3c2C)CC1` the value was “inactive”.
As for `O=C(Nc1cccc(Cl)c1)OCc1ccccn1`, the Potency entry is “inactive”.
Still for that read-out and setting: for `CC(=O)N1CCC(C(=O)Nc2nc(-c3ccccc3)ns2)CC1` the value was 10 µM (active); for `COC(=O)C1=C(C)N(C)C(C)=C(C(=O)OC)C1c1cccc(Br)c1`, “inactive”.
Turning to `CCOC(=O)c1c(-n2cnnn2)sc(C)c1C`, the Potency entry was “inactive”.
Same read-out and setting: for `Cn1c(=O)c2c(nc(CN3CCOCC3)n2Cc2ccccc2)n(C)c1=O` the value was “inactive”; for `Cn1c(=O)c2c(nc(SCC(=O)Nc3ccccc3N3CCCCC3)n2C)n(C)c1=O`, “inactive”; for `CC(=O)Nc1ccc(S(=O)(=O)Nc2ccc(N3CCOCC3)c(F)c2)cc1`, “inactive”.
Consider `CCNC(=S)NCC`, for which the Potency result is “inactive”.
On to `C/C(=C\C(=O)c1ccc(Br)cc1)N1CCCCC1`, for which the Potency entry is “inactive”.
The same measure, in the same setting: in the case of `COC(=O)C1(Cc2ccccc2)C=C2C(=C(C)C(=O)C2C)CN1` (stereo not drawn) it was “inactive”; in that of `CCOC(=O)CSc1nnc(-c2cccc(Br)c2)o1`, “inactive”; in that of `C=CCn1c2ccccc2c2nnc(SC(CC)C(=O)Nc3nc(C)c(C(=O)OCC)s3)nc21` (stereo not drawn), 1.26 µM (active).
As to `Cc1ccc2oc(=O)ccc2c1`, the Potency entry was “inactive”.
The same measure, in the same setting: for `Cc1cc(C)c2nc(N3CCCC3)c(C#N)cc2c1` the value was 10 µM (active); for `O=C(NC1CCN(Cc2ccccc2)CC1)c1ccccc1F`, “inactive”; for `O=C(O)c1nccnc1C(=O)Nc1ccc(Br)cn1`, “inactive”.
As for `COC(=O)C1(C)C=CC2(CCCCC2)N1C(C)=O` (stereo not drawn), the Potency result is “inactive”.
With `COc1ccc(N)c(C)c1`, the Potency entry is “inactive”.
As for `C[C@]1(C(=O)NCCc2c[nH]c3ccccc23)C=C[C@@H](Cc2ccccc2)N1C(=O)c1ccccc1`, the Potency entry is “inactive”.
For `CCCCCCN(C(=O)CCCCCN1C(=O)NC(c2ccc(C(F)(F)F)cc2)C(C(=O)OCc2ccccc2)=C1C)C(C(=O)NCCCC)c1ccc(OCC(=O)OC)c(C(=O)OC)c1` (stereo not drawn), the Potency result is “inactive”.
On to `COc1ccccc1Nc1ncnc2c1oc1ccccc12`, for which the Potency result is “inactive”.
Take `Fc1ccc(-c2ccc(-c3nn4c(-c5ccco5)nnc4s3)o2)cc1`: the Potency result is “inactive”.
Consider `CCCc1nc(SCC(=O)Nc2ccccc2OC)c2c(=O)n(C)c(=O)n(C)c2n1`, for which the Potency is 2.51 µM (active).
For the molecule `O=C(O)Cc1ccc(NC(=O)c2cccs2)cc1`, the Potency entry is “inactive”.
Regarding `COC(=O)c1sc(NC(=O)c2csc3c2CCCC3)nc1C`, the Potency result was “inactive”.
Same read-out and setting: in the case of `CCc1c(C)nc2cc(-c3cccs3)[nH]n2c1=O` it was “inactive”; in that of `O=C(Cl)c1ccc([N+](=O)[O-])cc1`, “inactive”; in that of `COc1ccc(-c2noc(-c3cccc(OC)c3OC)n2)cc1OC`, 2.51 µM (active).
As to `CC1CN(c2cc(=O)n(Cc3ccc(F)cc3)c(=O)[nH]2)CC(C)O1` (stereo not drawn), the Potency entry was “inactive”.
Take `CCCCC(CC)CN` (stereo not drawn): the Potency result was “inactive”.
`Cc1cc(/C=N/n2cnnc2)c(C)n1-c1ccc2ncccc2c1`: the Potency was 0.0631 µM (active).
As for `CCCC(Cl)CCCC(Cl)CCC(Cl)CCC(Cl)CCC(Cl)CCCC(Cl)CCC` (stereo not drawn), the Potency entry is “inactive”.
`Cn1c(-c2ccc(C(=O)c3ccccc3)s2)nc2ccccc21`: the Potency is 2 µM (active).
